According to PubChem BioAssay:
Calls of active or inactive are those of the source.

Columns and labels:
[1] = small molecules captured by biotinylated probe aFSTL3 – biochemical, small-molecule microarray, fluorescence 635/667, stem cell growth factor project, primary screen (AID 1064); conditions: higher = more signal;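 also: measures binding of the biotinylated anti-FSTL3 antibody to printed compounds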
[2] = binders from COS7 lysate, DM2A8 probe, primary screen, torsin A project, cell lysate, small-molecule microarray, fluorescence 635/667 (AID 1065); conditions: higher = more signal, COS7 lysate expressing mutant human TOR1A
[3] = small molecules captured by biotinylated probe aFGF2 – biochemical, small-molecule microarray, fluorescence 635/667, stem cell growth factor project, primary screen (AID 1067); conditions: higher = more signal;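 also: measures binding of biotinylated aFGF2 protein to printed compounds on slides; z-score merges feature fluorescence and signal-to-noise across triplicate slides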
[4] = small molecules captured by biotinylated probe aFGF10 – biochemical, small-molecule microarray, fluorescence 635/667, stem cell growth factor project, primary screen (AID 1071); conditions: higher = more signal;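 also: score merges 667 nm spot intensity and signal to noise from triplicate slides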
[5] = molecular target: Neurogenic locus notch homolog protein 2 (Homo sapiens) (UniProt Q04721); assay: small molecules binding Notch2 protein – biochemical, small-molecule microarray, 635 nm fluorescence, stem cell growth factors, primary screen (AID 1073); conditions: higher = more signal
Neurogenic locus notch homolog protein 2 (Homo sapiens), sequence (Q04721 whole entry, looked up, canonical isoform): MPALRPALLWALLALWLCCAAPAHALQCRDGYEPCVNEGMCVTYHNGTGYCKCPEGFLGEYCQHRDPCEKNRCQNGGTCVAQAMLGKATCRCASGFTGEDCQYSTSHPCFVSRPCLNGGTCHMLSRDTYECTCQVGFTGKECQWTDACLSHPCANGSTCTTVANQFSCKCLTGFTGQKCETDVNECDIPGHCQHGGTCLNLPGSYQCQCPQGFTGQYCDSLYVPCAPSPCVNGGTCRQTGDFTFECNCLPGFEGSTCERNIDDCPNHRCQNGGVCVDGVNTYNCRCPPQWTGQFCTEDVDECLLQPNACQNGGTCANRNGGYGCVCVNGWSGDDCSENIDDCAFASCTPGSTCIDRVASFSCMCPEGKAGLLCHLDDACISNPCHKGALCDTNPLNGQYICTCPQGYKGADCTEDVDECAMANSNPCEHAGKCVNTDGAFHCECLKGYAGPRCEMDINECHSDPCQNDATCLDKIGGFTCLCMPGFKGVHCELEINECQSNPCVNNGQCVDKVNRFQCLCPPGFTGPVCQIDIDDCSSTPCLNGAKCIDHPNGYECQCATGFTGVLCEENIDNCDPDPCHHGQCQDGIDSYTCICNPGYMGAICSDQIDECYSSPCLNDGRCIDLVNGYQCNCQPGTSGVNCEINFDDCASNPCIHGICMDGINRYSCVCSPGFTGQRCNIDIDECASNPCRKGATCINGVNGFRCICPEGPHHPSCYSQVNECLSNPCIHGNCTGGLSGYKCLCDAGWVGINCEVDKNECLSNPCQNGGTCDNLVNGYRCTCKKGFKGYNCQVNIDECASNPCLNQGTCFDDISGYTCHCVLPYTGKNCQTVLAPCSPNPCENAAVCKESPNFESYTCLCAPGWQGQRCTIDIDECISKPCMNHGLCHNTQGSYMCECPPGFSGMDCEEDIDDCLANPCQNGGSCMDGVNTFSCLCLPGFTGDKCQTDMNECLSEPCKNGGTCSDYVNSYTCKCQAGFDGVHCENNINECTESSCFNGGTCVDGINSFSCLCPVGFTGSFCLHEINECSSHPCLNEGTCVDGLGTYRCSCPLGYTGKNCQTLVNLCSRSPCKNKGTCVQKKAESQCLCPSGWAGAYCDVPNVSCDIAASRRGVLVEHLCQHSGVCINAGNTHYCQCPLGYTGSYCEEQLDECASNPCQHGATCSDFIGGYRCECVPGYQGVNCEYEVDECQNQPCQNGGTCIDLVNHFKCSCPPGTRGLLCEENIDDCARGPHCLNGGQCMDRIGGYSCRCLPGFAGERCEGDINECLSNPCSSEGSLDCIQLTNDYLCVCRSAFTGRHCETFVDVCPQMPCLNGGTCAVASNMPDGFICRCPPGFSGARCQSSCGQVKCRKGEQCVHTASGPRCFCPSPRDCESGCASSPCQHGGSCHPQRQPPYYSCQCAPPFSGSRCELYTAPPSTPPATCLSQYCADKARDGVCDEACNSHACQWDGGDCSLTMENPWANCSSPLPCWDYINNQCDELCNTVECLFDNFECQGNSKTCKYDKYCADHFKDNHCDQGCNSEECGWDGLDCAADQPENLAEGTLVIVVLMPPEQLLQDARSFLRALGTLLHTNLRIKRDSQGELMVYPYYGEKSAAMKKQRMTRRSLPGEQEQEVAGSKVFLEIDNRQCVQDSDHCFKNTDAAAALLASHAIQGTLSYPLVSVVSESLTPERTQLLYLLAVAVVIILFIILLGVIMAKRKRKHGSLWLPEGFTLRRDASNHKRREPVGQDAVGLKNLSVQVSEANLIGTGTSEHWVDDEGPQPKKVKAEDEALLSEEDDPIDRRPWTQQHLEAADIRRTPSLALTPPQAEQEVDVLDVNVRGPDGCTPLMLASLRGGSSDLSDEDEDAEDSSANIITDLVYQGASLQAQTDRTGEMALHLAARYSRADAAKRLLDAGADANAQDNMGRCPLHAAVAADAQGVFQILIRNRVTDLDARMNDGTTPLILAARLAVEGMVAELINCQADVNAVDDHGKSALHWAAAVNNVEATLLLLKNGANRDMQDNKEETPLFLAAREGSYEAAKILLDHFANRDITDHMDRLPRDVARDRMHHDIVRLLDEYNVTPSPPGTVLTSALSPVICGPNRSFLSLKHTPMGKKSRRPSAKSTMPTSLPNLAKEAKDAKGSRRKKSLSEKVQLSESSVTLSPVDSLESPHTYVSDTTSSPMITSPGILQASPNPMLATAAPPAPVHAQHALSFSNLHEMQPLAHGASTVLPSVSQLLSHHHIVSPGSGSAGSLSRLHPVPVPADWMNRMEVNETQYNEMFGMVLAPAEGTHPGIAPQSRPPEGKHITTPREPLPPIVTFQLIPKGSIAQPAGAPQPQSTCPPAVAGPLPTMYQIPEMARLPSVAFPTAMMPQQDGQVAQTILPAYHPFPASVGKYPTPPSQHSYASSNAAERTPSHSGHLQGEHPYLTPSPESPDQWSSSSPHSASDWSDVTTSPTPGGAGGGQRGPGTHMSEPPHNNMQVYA

[6] = molecular target: Pro-neuregulin-1, membrane-bound isoform (Homo sapiens) (UniProt Q02297); assay: small molecules binding neuregulin-1 protein – biochemical, small-molecule microarray, fluorescence 635/667, psychiatric disease protein project, primary screen (AID 1075); conditions: NRG1 binding, 635 nm fluorescence, higher = more signal;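 also: score combines 667 nm spot fluorescence with signal to noise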
Pro-neuregulin-1, membrane-bound isoform (Homo sapiens), sequence (Q02297 whole entry, looked up, the tested form may be a part, canonical isoform): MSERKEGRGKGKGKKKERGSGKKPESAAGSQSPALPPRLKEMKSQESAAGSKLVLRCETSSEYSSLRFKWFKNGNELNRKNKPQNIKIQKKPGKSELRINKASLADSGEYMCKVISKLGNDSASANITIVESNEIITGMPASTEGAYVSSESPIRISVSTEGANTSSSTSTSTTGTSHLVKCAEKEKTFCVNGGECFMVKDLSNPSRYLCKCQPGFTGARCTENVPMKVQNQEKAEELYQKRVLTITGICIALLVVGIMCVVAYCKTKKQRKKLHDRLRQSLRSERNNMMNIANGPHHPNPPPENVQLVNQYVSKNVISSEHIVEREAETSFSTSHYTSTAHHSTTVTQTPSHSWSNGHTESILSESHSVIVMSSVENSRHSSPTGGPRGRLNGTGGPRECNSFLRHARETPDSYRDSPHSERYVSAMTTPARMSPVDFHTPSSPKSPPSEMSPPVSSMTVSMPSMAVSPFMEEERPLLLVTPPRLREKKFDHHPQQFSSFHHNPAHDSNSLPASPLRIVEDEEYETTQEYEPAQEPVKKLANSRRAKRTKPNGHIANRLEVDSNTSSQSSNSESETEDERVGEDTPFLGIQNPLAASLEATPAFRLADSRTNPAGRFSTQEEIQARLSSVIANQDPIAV

[7] = system: Neuregulin-1 EGF-like domain; assay: small molecules binding NRG1 EGF domain – biochemical, small-molecule microarray, 635 nm fluorescence, primary screen (AID 1081); conditions: higher = more signal;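 also: binding of the protein to compounds printed on small-molecule microarray slides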
[8] = FRG1 expression reporter modulators in myotubes – cell-based, C2C12 myotubes, firefly/Renilla luciferase, luminescence, FRG1 inhibition for FSHD, primary screen (AID 1084); conditions: FRG1 promoter luciferase, higher = more signal, called active from +8 up or from −8 down
[9] = small molecules captured by biotinylated probe aFST – biochemical, small-molecule microarray, fluorescence 635/667, stem cell growth factor project, primary screen (AID 1086); conditions: higher = more signal;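 also: score merges 667 nm fluorescence with signal-to-noise of each printed compound spot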
[10] = binders of probe aHhip on microarray, primary screen, stem cell growth factor project, biochemical, small-molecule microarray, fluorescence 635/667 (AID 1087); conditions: higher = more signal;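 also: score merges spot fluorescence at 667nm with spot signal to noise ratio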

SMILES	composite z-score [1]	composite z-score [2]	composite z-score [3]	composite z-score [4]	composite z-score [5]	composite z-score [6]	composite z-score [7]	z-score [8]	composite z-score [9]	composite z-score [10]
COc1ccc([Si](C)(C)[C@H]2[C@H](CC(=O)N(CCO)Cc3ccccc3)O[C@@]3(C(=O)N(C)c4c(Br)cc(C)cc43)[C@@H]2C)cc1	0.145	0.671	-0.0861	0.208	-0.0381	0.435	1.22	-2.73 (inactive)	0.152	0.107
COc1cc2c(cc1O)C(C1CC1)N(Cc1cccc(OC(F)(F)F)c1)CC2 (stereo not given)	-0.119	0.257	-0.101	0.248	-0.725	1.39	0.857	0.329 (inactive)	-0.182	0.132
COc1ccc([Si](C)(C)[C@H]2[C@H](CC(=O)N3CCC[C@H]3CO)O[C@@]3(C(=O)N(Cc4ccc(N5CCOC5=O)cc4)c4ccccc43)[C@@H]2C)cc1	-0.591	0.582	-0.043	0.44	1.15	1.1	1.21	-4.09 (inactive)	0.268	-0.0237
O=C1C2C=CC(C(O)c3ccco3)N(Nc3ccccc3F)C2C(=O)N1c1ccccc1 (stereo not given)	-0.111	-0.501	0.134	0.458	1.02	1.32	0.894	0.793 (inactive)	0.931	-0.173
COc1ccc([Si](C)(C)[C@@H]2[C@@H](CC(=O)N(CCO)Cc3ccccc3)O[C@]3(C(=O)N(Cc4cccc(N5CCCCC5=O)c4)c4ccccc43)[C@H]2C)cc1	0.0001	0.585	-0.0019	0.212	0.185	1.72	1.23	0.306 (inactive)	0.222	-0.181
CCCN1C(=O)[C@@]2(Cc3ccccc31)N=C(c1ccc(OCCCO)cc1)O[C@H]2c1ccccc1	0.654	0.27	-0.0909	0.181	0.697	1.55	1.21	-1.35 (inactive)	0.193	-0.0852
C=C[C@H](C)[C@H](OC(=O)Nc1ccc(SC)cc1)c1ccc(OCCO)cc1	-0.0439	1.18	-0.1	0.406	-0.34	0.745	1.15	4.38 (inactive)	0.0319	0.0972
CCCC=C(CCC)[C@@H](NS(=O)(=O)CC12CCC(CC1=O)C2(C)C)c1ccc(C(=O)OC)cc1 (stereo not given in full)	-0.126	0.645	0.291	0.375	0.621	0.128	1.09	2.86 (inactive)	0.974	0.274
[N-]=[N+]=Nc1ccccc1C[C@]1(C(=O)NCC(O)CO)COC(c2ccc(OCCCO)cc2)=N1 (stereo not given in full)	0.502	0.475	0.0154	0.859	-0.33	1.43	1.14	2.1 (inactive)	0.255	-0.0994
C=C(/C(=C/C[C@H](OC(=O)c1ccncc1)c1ccc(CO)o1)c1cnc2ccccc2c1)C(C)C	-0.418	0.0906	-0.0325	1.21	1.44	0.519	1.17	0.368 (inactive)	0.106	0.0373
Cc1ccc(NN2C(C(O)c3c(F)cccc3Cl)C=CC3C(=O)N(C4CCCCC4)C(=O)C32)cc1 (stereo not given)	1.14	0.44	0.0749	0.507	1.55	1.46	1.06	0.0701 (inactive)	0.697	-0.254
N[C@@H](Cc1ccccc1)C(=O)NCc1cn(Cc2ccccc2)nn1	0.231	0.595	-0.0465	0.157	0.108	-0.191	1.04	0.46 (inactive)	0.145	-0.0296
CC(C)N1CC=CC23O[C@@H]4C=CCCOC(=O)C4[C@H]2C(=O)N(CCCO)[C@@H]3C1=O (stereo not given in full)	-0.339	-0.0962	-0.12	-0.458	-0.693	-0.491	0.059	-0.395 (inactive)	0.002	0.0505
COc1cc(OC)c(C(O)C2C=CC3C(=O)N(Cc4ccccc4)C(=O)C3N2n2cnnc2)cc1Br (stereo not given)	-0.245	2.19	-0.0131	0.919	0.36	1.32	1.12	0.569 (inactive)	1.35	-0.0645
C=C(COC)C(=O)CC[C@@H](OC(C)=O)c1cccc(OCCO)c1	-0.0369	-0.489	-0.085	0.243	-0.0381	-0.372	0.691	-0.721 (inactive)	-0.204	-0.249
CCOC(=O)C[C@H]1[C@H](OC(=O)c2ccc(C(=O)c3ccccc3)cc2)[C@@H](NC(=O)C2CCCCC2)c2cc(OCCCO)ccc2N1C(=O)c1ccc2ccccc2n1	-0.244	0.213	-0.0885	0.735	1.03	0.532	0.722	0.0852 (inactive)	0.842	0.382
CCCCCN1CC=CC23O[C@@H]4C=CCCOC(=O)C4[C@H]2C(=O)N(CCCCCCO)[C@@H]3C1=O (stereo not given in full)	0.0199	-0.336	-0.169	0.0401	-0.812	1.98	0.99	-0.457 (inactive)	-0.658	-0.0994
CCCCCCCCCC(O)C1C=CC2C(=O)N(c3ccccc3)C(=O)C2N1Nc1cc(OC)c(OC)c(OC)c1 (stereo not given)	-0.0386	-0.666	0.0166	0.23	0.45	0.856	0.487	0.393 (inactive)	0.199	-0.13
C=CCC(OC(C)=O)[C@@H]1[C@@H](N(Cc2ccc(-c3ccccc3)cc2)C(=O)c2ccc(-c3ccccc3)cc2)c2cc(OCCCO)ccc2N1C(=O)c1ccc2ccccc2c1 (stereo not given in full)	0.0946	0.107	-0.128	0.178	-0.443	-0.227	-0.896	0.807 (inactive)	0.352	-0.353
CS(=O)(=O)CCOC(=O)C1=CC(c2ccc(CO)cc2)=CC(C2CC2)N(Cc2sc3ccccc3c2Cl)C=C1C(=O)OCCS(C)(=O)=O (stereo not given)	-0.0385	0.569	-0.0746	0.165	0.87	1.77	0.962	-1.06 (inactive)	0.223	0.316
[N-]=[N+]=Nc1ccccc1C[C@@]1(C(N)=O)N=C(c2ccc(OCCCO)cc2)O[C@@H]1c1ccccc1N=[N+]=[N-]	0.613	0.338	-0.0751	0.684	1.45	0.467	1.26	0.0144 (inactive)	0.493	0.0722
